# Measurements as given in PubChem BioAssay.
# The source made the active and inactive calls.
# Columns and labels:
# [1] = compounds binding Alexa647 anti-His antibody – biochemical, small-molecule microarray, 635 nm fluorescence, artefact control for SMM control protein annotation, primary screen (AID 1128); conditions: higher = more signal;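 note: score merges feature fluorescence with signal-to-noise for each printed compound spot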
# [2] = system: Human papillomavirus type 1a E7 protein (residues 1-88); test: HPV1a E7 small-molecule binders, primary screen, biochemical, small-molecule microarray, residues 1-88, 635 nm (AID 1129); conditions: small-molecule microarray binding, fluorescence 635 nm; higher = more signal
# [3] = molecular target: Focal adhesion kinase 1 (Homo sapiens) (UniProt Q05397); test: PTK2 protein binding on printed compound slides – biochemical, small-molecule microarray, 635/667 nm fluorescence, BSA, DTT, primary screen (AID 1130); conditions: 635 nm fluorescence, higher = more signal;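 note: composite of spot emission at 667 nm and signal to noise over triplicate slides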
# [4] = system: Fibrinogen (Alexa647-labelled); test: Alexa647-fibrinogen binding to printed small molecules – biochemical, small-molecule microarray, 635/667 nm fluorescence, artefact control for SMM control-protein annotation, profiling panel (AID 1131); conditions: fibrinogen-A647 binding fluorescence, higher = more signal;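 note: z-score merges 667 nm fluorescence with per-spot signal-to-noise over triplicate slides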
# [5] = molecular target: Follistatin (Homo sapiens) (UniProt P19883); test: FST protein binding to printed compounds – biochemical, small-molecule microarray, 635/667 nm fluorescence, primary screen (AID 1132); conditions: 635 nm fluorescence, higher = more signal
# [6] = molecular target: Fibroblast growth factor 2 (Homo sapiens) (UniProt P09038); test: basic fibroblast growth factor binding to printed compounds – biochemical, small-molecule microarray, 635/667 nm fluorescence, primary screen (AID 1133); conditions: FGF2, fluorescence 635/667, higher = more signal
# [7] = JC-1 mitochondrial potential readout, lung cancer cells – cell-based, A549, JC-1 fluorescence, basal, 24 h, 100 nL, profiling panel (AID 1138); conditions: higher = more signal;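 note: A549 lung adenocarcinoma cells under basal conditions with no added stimulus; test concentration not given here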
# [8] = system: Lefty1; test: Lefty1 protein binding to printed compounds – biochemical, small-molecule microarray, 635/667 nm fluorescence, primary screen (AID 1139); conditions: fluorescence 635/667, higher = more signal
# [9] = system: wheat germ agglutinin (Triticum aestivum), Alexa647-labelled; test: Alexa647-WGA lectin binding to printed small molecules – biochemical, small-molecule microarray, 635/667 nm fluorescence, artefact control for SMM control-protein annotation, profiling panel (AID 1140); conditions: WGA-A647 binding, 635 nm fluorescence, higher = more signal;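 note: score merges 667 nm feature emission with signal to noise over triplicate slides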
# [10] = molecular target: Luciferin 4-monooxygenase (Photinus pyralis) (UniProt P08659); test: inhibition of purified Photinus pyralis luciferase – biochemical, luminescence, purified enzyme, 2006 set, primary screen (AID 1141); conditions: purified firefly luciferase, SteadyGlo luminescence, 30 min; higher = more signal, called active from +8 up or from −8 down;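 note: cell-free assay with purified firefly luciferase at 100 ng per well in PBS; test concentration not given here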
# Sequence of Luciferin 4-monooxygenase (Photinus pyralis) (P08659 whole entry, looked up): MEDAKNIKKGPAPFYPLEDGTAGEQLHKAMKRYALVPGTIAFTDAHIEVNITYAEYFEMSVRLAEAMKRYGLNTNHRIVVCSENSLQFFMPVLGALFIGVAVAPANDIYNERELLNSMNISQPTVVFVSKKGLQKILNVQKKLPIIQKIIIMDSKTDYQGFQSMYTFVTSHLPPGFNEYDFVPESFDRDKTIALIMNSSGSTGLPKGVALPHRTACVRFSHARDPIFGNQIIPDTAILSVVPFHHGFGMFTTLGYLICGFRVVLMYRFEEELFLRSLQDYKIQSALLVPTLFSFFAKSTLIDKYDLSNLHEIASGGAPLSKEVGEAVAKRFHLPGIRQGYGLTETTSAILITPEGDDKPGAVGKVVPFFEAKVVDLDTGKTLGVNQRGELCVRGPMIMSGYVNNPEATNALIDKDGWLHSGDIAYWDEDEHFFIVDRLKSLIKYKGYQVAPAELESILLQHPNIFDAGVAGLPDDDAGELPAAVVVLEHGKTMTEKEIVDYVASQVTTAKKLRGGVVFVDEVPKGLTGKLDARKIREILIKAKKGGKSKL
# Sequence of Focal adhesion kinase 1 (Homo sapiens) (Q05397 whole entry, looked up): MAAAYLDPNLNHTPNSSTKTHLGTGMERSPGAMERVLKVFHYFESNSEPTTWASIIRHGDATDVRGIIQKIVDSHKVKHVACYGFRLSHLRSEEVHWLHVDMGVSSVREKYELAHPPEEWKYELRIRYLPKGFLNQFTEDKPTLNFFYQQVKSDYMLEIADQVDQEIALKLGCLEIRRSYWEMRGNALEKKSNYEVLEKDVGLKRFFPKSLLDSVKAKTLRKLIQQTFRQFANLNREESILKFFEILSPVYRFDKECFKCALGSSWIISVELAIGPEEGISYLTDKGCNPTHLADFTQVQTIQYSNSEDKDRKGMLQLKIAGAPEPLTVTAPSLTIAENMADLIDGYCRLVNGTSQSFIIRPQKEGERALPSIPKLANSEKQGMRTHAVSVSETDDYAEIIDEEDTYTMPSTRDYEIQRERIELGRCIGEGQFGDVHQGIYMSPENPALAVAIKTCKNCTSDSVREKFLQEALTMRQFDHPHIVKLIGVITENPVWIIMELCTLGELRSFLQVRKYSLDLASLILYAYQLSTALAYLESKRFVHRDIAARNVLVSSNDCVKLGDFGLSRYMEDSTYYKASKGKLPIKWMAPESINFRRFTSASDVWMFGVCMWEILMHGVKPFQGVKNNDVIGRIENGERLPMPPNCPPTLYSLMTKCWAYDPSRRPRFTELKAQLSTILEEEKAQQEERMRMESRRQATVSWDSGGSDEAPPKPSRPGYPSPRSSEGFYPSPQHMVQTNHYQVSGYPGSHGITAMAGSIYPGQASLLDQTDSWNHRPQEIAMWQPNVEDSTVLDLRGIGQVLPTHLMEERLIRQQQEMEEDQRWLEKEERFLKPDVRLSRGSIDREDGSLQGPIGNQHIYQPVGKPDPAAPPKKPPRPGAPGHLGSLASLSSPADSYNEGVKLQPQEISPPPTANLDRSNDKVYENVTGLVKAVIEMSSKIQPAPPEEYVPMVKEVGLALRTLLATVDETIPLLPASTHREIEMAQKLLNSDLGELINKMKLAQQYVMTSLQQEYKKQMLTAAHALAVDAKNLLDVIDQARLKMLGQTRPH
# Sequence of Fibroblast growth factor 2 (Homo sapiens) (P09038 whole entry, looked up): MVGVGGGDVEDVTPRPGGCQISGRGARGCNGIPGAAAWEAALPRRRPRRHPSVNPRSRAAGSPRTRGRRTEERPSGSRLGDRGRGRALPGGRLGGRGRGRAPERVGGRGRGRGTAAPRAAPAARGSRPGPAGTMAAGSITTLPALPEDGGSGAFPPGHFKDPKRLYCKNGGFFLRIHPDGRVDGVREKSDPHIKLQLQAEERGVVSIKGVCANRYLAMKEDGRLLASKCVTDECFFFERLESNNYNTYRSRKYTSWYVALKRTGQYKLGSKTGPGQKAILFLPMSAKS
# Sequence of Follistatin (Homo sapiens) (P19883 whole entry, looked up): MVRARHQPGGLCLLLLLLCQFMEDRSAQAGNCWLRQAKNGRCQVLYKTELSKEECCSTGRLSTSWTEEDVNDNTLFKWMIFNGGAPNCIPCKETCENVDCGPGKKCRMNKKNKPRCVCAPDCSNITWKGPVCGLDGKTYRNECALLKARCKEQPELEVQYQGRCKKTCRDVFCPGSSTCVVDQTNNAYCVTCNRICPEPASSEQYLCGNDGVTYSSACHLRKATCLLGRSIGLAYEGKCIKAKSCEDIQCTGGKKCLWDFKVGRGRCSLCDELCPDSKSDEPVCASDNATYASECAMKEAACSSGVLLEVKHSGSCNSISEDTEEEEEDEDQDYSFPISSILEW
SMILES,composite z-score [1],composite z-score [2],composite z-score [3],composite z-score [4],composite z-score [5],composite z-score [6],z-score [7],composite z-score [8],composite z-score [9],z-score [10]
C/C=C/CN(C(=O)C#Cc1ccccc1)[C@H](CO[Si](C)(C)C(C)(C)C)c1ccccc1,-1.73,-0.0136,-0.1,-2.12,-1.52,-1.25,0.2,-0.977,-1.7,-0.178 (inactive)
C=CCC(OC(C)=O)[C@@H]1[C@@H](N(Cc2ccc(-c3ccccc3)cc2)C(=O)c2ccc(C)cc2)c2cc(OCCCO)ccc2N1C(=O)c1ccc2ccccc2c1 (stereo not given in full),-0.722,0.117,-0.161,-0.283,0.576,-0.0502,1.68,0.297,0.008,-1.9 (inactive)
CN(C)CCCCNC(=O)[C@H]1C[C@H]2C(=O)N[C@@H](Cc3ccccc3)C(=O)N2[C@H]1c1cccc(OCCO)c1,0.807,-0.562,-0.0598,-0.205,1.21,0.694,-0.0938,0.365,-0.0282,0.801 (inactive)
CCN(CC)c1ccc(N2CC=CC34O[C@@H]5C=CCOC(=O)[C@@H]5[C@H]3C(=O)N(CCO)[C@@H]4C2=O)cc1 (stereo not given in full),-0.305,-0.508,-0.856,-0.602,-0.721,-1.44,1.41,-1.35,-1.38,-1.47 (inactive)
CCCCN1CC=CC23O[C@@H]4/C=C\CCC(C)OC(=O)C4[C@H]2C(=O)N(C(C)CO)[C@@H]3C1=O (stereo not given in full),-0.0307,-1.41,0.578,-0.526,-0.16,-0.379,0.256,-0.034,-0.128,-0.762 (inactive)
CC(C)N1CC=CC23O[C@@H]4C=CCCOC(=O)C4[C@H]2C(=O)N(CCCCCO)[C@@H]3C1=O (stereo not given in full),3,-0.349,-0.133,0.834,-1.21,-0.886,1.34,-0.376,0.717,0.0137 (inactive)
[N-]=[N+]=NCc1ccccc1C[C@]1(C(=O)N2CCOCC2)N=C(c2ccc(OCCCO)cc2)O[C@H]1c1ccccc1CN=[N+]=[N-],2.97,1.25,0.681,0.963,1.3,1.92,1.68,-0.232,1,-1.25 (inactive)
C=CCOC(=O)[C@H]1[C@@H]2C(=O)O[C@@H](c3ccccc3)[C@@H](c3ccccc3)N2[C@@H](c2ccc(OCCOC(=O)[C@@H]3C[C@@H]4C(=O)N[C@@H](Cc5ccccc5)C(=O)N4[C@@H]3c3ccc(O)cc3)cc2)[C@]12C(=O)Nc1ccccc12,1.78,1.19,1.53,0.911,1.32,1.33,-1.15,0.948,1.2,-0.497 (inactive)
C=CCNC(=O)[C@@H]1[C@H]2C(=O)O[C@H](c3ccccc3)[C@H](c3ccccc3)N2[C@H](c2ccc(O)cc2)[C@@]12C(=O)Nc1ccc(C#CC3(O)CCCCCC3)cc12,0.906,0.596,1.31,-1.37,0.726,0.749,-0.9,0.304,-0.321,0.27 (inactive)
NCCCC[C@@H]1NC(=O)[C@H]2C[C@@H](C(=O)NCc3ccc(F)cc3)[C@@H](c3ccc(O)cc3)N2C1=O,2.05,0.969,-0.145,0.165,1.32,1.32,-0.724,0.296,1.2,0.242 (inactive)
O=C1O[C@H](c2ccccc2)[C@H](c2ccccc2)N2[C@H]1[C@@H](C(=O)NC[C@H](O)c1ccccc1)[C@]1(C(=O)Nc3ccc(C#CCCO)cc31)[C@H]2c1ccccc1OCCO,1.6,1.18,0.746,0.812,1.1,0.419,-0.223,1.39,0.593,0.597 (inactive)
COCC1=C([C@H](O)CCc2ccccc2)[C@H](CO)n2c(=O)n(-c3ccccc3)c(=O)n2C1,-0.507,-0.364,-0.044,-0.325,0.0942,1.08,-0.152,-0.0597,0.361,-1.59 (inactive)
N#Cc1ccc(C(O)C2C=CC3C(=O)N(c4ccccc4)C(=O)C3N2Nc2ccc([N+](=O)[O-])cc2)cc1 (stereo not given),2.33,1.25,0.895,0.991,0.499,-0.207,-2.34,-0.44,1.4,0.279 (inactive)
CN(C)C(=O)[C@]1(Cc2ccccc2CN=[N+]=[N-])N=C(c2ccc(OCCCO)cc2)O[C@@H]1c1ccccc1N=[N+]=[N-],0.266,1.23,0.977,1.02,1.18,-0.0347,0.568,-0.136,1.12,-9.41 (active)
CC(C)c1ccc(NN2C(C(O)C(C)C)C=CC3C(=O)N(c4ccccc4)C(=O)C32)cc1 (stereo not given),1.66,1.26,0.811,1.04,0.754,0.013,-0.81,0.172,1.12,-1.73 (inactive)
CC(C)(C)OC(=O)CC[C@]1(C(N)=O)N=C(c2ccc(OCCCO)cc2)O[C@H]1c1ccccc1CN=[N+]=[N-],3.93,1.15,0.291,0.878,0.421,1.44,0.187,-0.512,0.668,-4.65 (inactive)
